PubChem BioAssay
For some assays here: Potency and affinity values are given separately. Active and inactive are the calls of the source. Unless noted, no rule for the calls is given here.

Tests used:
[1] = antimalarial activity against Dd2 strain (AID 2302;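 active = growth inhibition above 50% at the single 2 µM test dose, taken to imply half-maximal potency below 2 µM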;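 also: 0% = DMSO untreated growth and 100% = chloroquine plus artemisinin killed control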); details: P. falciparum Dd2 in RBCs, LDH growth readout, 72 h; at 2 µM; hits give high values
[2] = HepG2 cytotoxicity, primary screen, cytotoxicity control for P. falciparum antimalarial project, cell-based, ATP luminescence (AID 2303;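 active = inhibition above 50%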;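 also: 0% = DMSO wells and 100% = digitonin-killed cells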); details: HepG2 viability, 24-48 h, at 10 µM, hits give high values
[3] = target: L-lactate dehydrogenase (Plasmodium falciparum (isolate CDC / Honduras)) (UniProt Q27743); experiment: PfLDH activity inhibition – cell lysate, 3D7 strain, counter-screen for P. falciparum growth inhibition project (AID 2304);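 also: 0% = vehicle and 100% = reference inhibitor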; details: P. falciparum 3D7 crude extract, LDH APAD/NBT absorbance; at 2 µM; hits give high values
[4] = inhibition of 3D7 malaria parasite growth – strain 3D7 (AID 2306);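 also: 0% = DMSO wells and 100% = chloroquine plus artemisinin control wells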; details: P. falciparum 3D7 erythrocytic growth, LDH absorbance, 72 h; at 2 µM; hits give high values
[5] = target: Calcium-dependent protein kinase 1 (Plasmodium falciparum (isolate 3D7)) (UniProt P62344); experiment: PfCDPK1 kinase inhibitors, biochemical, TCAMS library (AID 1159585; cut-off not given, nearly all actives have IC50 up to about 0.98 µM;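 also: inhibitors leave more ATP so luminescence rises with inhibition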); details: recombinant PfCDPK1, Kinase-Glo ATP depletion luminescence
[6] = target: Plasmodium falciparum protein kinase 6 (PK6, PF3D7_1337100) (UniProt Q8IDW1); experiment: PfPK6 kinase inhibitors, biochemical, TCAMS library (AID 1159586); details: recombinant PfPK6, Kinase-Glo ATP depletion luminescence
[7] = target: Protein kinase 7 (PK7), Plasmodium falciparum 3D7 (PF3D7_0213400) (UniProt Q7YTF7); experiment: inhibition of Plasmodium PK7 catalytic activity – biochemical, TCAMS antimalarial set, Kinase-Glo luminescence (AID 1159587); details: recombinant PfPK7, Kinase-Glo ATP depletion luminescence
[8] = target: Calcium-dependent protein kinase 4 (Plasmodium falciparum (isolate 3D7)) (UniProt Q8IBS5); experiment: PfCDPK4 kinase inhibitors, biochemical, TCAMS library (AID 1159588; cut-off not given, nearly all actives have IC50 up to about 0.91 µM); details: recombinant PfCDPK4, Kinase-Glo ATP depletion luminescence
Sequence of Calcium-dependent protein kinase 4 (Plasmodium falciparum (isolate 3D7)) (Q8IBS5 whole entry, looked up): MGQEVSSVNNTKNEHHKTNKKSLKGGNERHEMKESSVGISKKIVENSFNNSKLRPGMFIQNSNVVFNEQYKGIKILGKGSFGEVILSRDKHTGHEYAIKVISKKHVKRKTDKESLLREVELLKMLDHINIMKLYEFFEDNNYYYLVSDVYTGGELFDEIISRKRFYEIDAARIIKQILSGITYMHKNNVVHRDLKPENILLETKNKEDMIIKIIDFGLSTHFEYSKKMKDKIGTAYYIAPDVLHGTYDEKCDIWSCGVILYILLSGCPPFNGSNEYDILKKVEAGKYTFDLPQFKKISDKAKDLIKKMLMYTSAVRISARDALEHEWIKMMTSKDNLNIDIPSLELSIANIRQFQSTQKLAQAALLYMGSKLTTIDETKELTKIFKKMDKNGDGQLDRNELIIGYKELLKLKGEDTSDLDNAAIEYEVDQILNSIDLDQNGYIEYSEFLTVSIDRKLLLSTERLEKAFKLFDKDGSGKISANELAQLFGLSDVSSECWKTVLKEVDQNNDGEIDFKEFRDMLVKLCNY

Sequence of Plasmodium falciparum protein kinase 6 (PK6, PF3D7_1337100) (Q8IDW1 1-305): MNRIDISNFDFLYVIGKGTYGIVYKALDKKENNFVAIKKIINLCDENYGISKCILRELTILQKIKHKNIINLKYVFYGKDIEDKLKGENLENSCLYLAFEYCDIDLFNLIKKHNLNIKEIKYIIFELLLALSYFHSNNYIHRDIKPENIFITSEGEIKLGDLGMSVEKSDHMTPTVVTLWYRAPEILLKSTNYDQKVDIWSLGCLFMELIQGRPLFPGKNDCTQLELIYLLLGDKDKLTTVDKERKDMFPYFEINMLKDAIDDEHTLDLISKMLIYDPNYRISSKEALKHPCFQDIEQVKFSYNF
Sequence of L-lactate dehydrogenase (Plasmodium falciparum (isolate CDC / Honduras)) (Q27743 whole entry, looked up): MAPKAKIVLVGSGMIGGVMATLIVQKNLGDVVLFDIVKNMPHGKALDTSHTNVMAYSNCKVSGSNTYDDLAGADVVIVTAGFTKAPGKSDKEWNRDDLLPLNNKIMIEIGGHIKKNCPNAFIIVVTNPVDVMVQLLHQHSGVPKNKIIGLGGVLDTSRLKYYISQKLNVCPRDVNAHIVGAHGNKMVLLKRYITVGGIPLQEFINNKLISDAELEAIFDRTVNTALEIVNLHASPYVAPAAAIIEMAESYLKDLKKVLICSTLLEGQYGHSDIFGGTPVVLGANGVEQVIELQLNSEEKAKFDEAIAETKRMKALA
Sequence of Calcium-dependent protein kinase 1 (Plasmodium falciparum (isolate 3D7)) (P62344 whole entry, looked up): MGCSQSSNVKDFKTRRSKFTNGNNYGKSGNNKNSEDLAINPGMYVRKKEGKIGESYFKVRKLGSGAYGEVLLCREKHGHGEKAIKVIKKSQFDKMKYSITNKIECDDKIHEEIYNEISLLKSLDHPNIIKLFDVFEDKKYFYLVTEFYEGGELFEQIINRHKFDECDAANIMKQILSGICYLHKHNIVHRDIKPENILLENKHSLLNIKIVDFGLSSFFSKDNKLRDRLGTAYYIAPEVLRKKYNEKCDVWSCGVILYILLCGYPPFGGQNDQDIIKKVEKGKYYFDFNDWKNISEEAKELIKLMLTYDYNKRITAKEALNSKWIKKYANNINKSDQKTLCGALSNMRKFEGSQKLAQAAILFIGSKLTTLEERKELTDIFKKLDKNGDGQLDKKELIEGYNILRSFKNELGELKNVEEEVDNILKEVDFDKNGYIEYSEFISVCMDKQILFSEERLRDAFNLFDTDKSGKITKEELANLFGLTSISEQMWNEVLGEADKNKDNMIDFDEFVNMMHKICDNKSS
Sequence of Protein kinase 7 (PK7), Plasmodium falciparum 3D7 (PF3D7_0213400) (Q7YTF7 1-343): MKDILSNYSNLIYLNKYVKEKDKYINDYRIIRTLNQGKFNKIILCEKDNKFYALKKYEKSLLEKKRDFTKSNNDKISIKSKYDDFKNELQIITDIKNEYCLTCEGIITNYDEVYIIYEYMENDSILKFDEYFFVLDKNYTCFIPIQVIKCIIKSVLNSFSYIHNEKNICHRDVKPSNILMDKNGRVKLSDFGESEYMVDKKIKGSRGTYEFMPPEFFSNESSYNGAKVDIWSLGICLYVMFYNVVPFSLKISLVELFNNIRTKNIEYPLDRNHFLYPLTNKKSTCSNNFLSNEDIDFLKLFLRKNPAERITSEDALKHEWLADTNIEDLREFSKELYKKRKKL

C=CCn1c(Sc2ccc(C#N)c([N+](=O)[O-])c2)nnc1-c1cc(OC)cc(OC)c1
inactive: inhibition [2] 12% | inhibition [3] 0% | outcome [5] | outcome [6] | outcome [7] | outcome [8]
active: growth inhibition [1] 84% | growth inhibition [4] 96%

N#Cc1ccccc1S(=O)(=O)N1CCCC(CNC(=O)[C@H](CC2CCCCC2)NC(=O)c2cc3ccccc3s2)C1 (some centres not stated)
inactive: inhibition [2] 9% | inhibition [3] -2% | outcome [5] | outcome [6] | outcome [7] | outcome [8]
active: growth inhibition [1] 92% | growth inhibition [4] 97%

Cc1nc(-c2ccc3c(c2)CCN(CCC2CCC(NC(=O)c4cc5cccc(Cl)c5[nH]4)CC2)CC3)no1 (configuration not stated)
inactive: growth inhibition [1] 46% | inhibition [2] 36% | inhibition [3] 2% | outcome [5] | outcome [6] | outcome [7] | outcome [8]
active: growth inhibition [4] 100%

CCOC(=O)c1cn(CC)c2cc(O[C@H]3CCN(C(=O)OC(C)(C)C)C3)ccc2c1=O
inactive: inhibition [2] 9% | inhibition [3] -1% | outcome [5] | outcome [6] | outcome [7] | outcome [8]
active: growth inhibition [1] 75% | growth inhibition [4] 98%

CN1CCCN(Cc2ccc(-c3ccc(NC(=O)c4cccc(Cl)c4)cc3)cc2)CC1
active: growth inhibition [1] 64% | inhibition [2] 55% | growth inhibition [4] 95%
inactive: inhibition [3] 2% | outcome [5] | outcome [6] | outcome [7] | outcome [8]

Cc1nc(NCCCn2ccnc2)cc(-c2cncc(-c3ccc(OC(F)(F)F)cc3)c2)n1
active: growth inhibition [4] 99%
inactive: growth inhibition [1] 11% | inhibition [2] 2% | inhibition [3] 2% | outcome [5] | outcome [6] | outcome [7] | outcome [8]

CCN(CC)CCN(Cc1ccc(-c2ccc(C(F)(F)F)cc2)cc1)C(=O)Cn1c(CCc2ccccc2F)nc(=O)c2ccccc21
active: growth inhibition [1] 54% | growth inhibition [4] 95%
inactive: inhibition [2] 39% | inhibition [3] -1% | outcome [5] | outcome [6] | outcome [7] | outcome [8]

COc1ccc2[nH]c(C(=O)Nc3ccc4nc(-c5ccccc5)[nH]c4c3)cc2c1
active: inhibition [2] 51% | growth inhibition [4] 96%
inactive: growth inhibition [1] 23% | inhibition [3] -1% | outcome [5] | outcome [6] | outcome [7] | outcome [8]

N#Cc1ccc(OCCN(Cc2ccccc2C(F)(F)F)c2ccc(C#N)c(C(F)(F)F)c2)cc1
active: growth inhibition [1] 84% | inhibition [2] 69% | growth inhibition [4] 101%
inactive: inhibition [3] 1% | outcome [5] | outcome [6] | outcome [7] | outcome [8]

Cn1ccc2c3c(N)nc(N)nc3ccc21
inactive: growth inhibition [1] 17% | inhibition [3] 6% | outcome [5] | outcome [6] | outcome [7] | outcome [8]
active: inhibition [2] 59% | growth inhibition [4] 91%

COc1ccc(NC(=O)c2csc(-c3cc(NC(=O)c4ccnc(N5CCCC5)c4)ccc3C)c2)cc1N1CCN(C)CC1
active: growth inhibition [1] 80% | growth inhibition [4] 100%
inactive: inhibition [2] 4% | inhibition [3] 1% | outcome [5] | outcome [6] | outcome [7] | outcome [8]

CSc1ccc2nccc(Nc3ccc(Oc4ccccc4)cc3)c2c1
inactive: inhibition [2] 30% | inhibition [3] -7% | outcome [5] | outcome [6] | outcome [7] | outcome [8]
active: growth inhibition [1] 68% | growth inhibition [4] 94%

CCN(CC)CCN(CCCc1ccc(-c2ccc(C(F)(F)F)cc2)cc1)C(=O)Cn1c(CCc2cccc(F)c2F)nc(=O)c2c1CCC2
inactive: growth inhibition [1] 27% | inhibition [2] 38% | inhibition [3] -2% | outcome [5] | outcome [6] | outcome [7] | outcome [8]
active: growth inhibition [4] 92%

CCOC(=O)c1ccc(NC(=O)Nc2cccc(-c3cccc(-c4nc5c(C)cccc5[nH]4)c3)c2)cc1
inactive: inhibition [2] 37% | inhibition [3] 0% | outcome [5] | outcome [6] | outcome [7] | outcome [8]
active: growth inhibition [1] 99% | growth inhibition [4] 100%

Cc1ccc2c(c1)c(C1CCN(C(=O)c3ccc([N+](=O)[O-])o3)CC1)cn2C
active: growth inhibition [1] 76% | growth inhibition [4] 97%
inactive: inhibition [2] -6% | inhibition [3] -1% | outcome [5] | outcome [6] | outcome [7] | outcome [8]

COc1ccc(C(=O)Nc2ccc(-c3nc4ccc(C)cc4[nH]3)cc2)cc1OC
active: inhibition [2] 70% | growth inhibition [4] 100%
inactive: growth inhibition [1] 38% | inhibition [3] 0% | outcome [5] | outcome [6] | outcome [7] | outcome [8]

COc1ccc(NC(=O)/C=C/c2ccccc2Cl)cc1OCCN1CCC(N2CCCCC2)CC1
active: growth inhibition [4] 101%
inactive: growth inhibition [1] 49% | inhibition [2] 3% | inhibition [3] 1% | outcome [5] | outcome [6] | outcome [7] | outcome [8]

CN(CCCNCc1ccc2ccccc2c1)CCCNCc1ccc2ccccc2c1
active: growth inhibition [1] 79% | inhibition [2] 100% | growth inhibition [4] 100%
inactive: inhibition [3] 1% | outcome [5] | outcome [6] | outcome [7] | outcome [8]

Cc1cccc2[nH]c(-c3ccc(-c4cccc(NC(=O)C(C)CN5CCN(C)CC5)c4)cc3)nc12 (configuration not stated)
active: growth inhibition [1] 51% | growth inhibition [4] 98%
inactive: inhibition [2] 5% | inhibition [3] 3% | outcome [5] | outcome [6] | outcome [7] | outcome [8]
